Screening data from PubChem.
Rows were chosen to be rich in hits. Some 3.3% of all compounds tested hit in one or more screens of this group.
USP1-UAF1 inh = blocks the human USP1/UAF1 deubiquitinase complex; actives 0.23% (n = 390,000); recombinant USP1/UAF1, Ub-Rhodamine cleavage fluorescence; Potency, µM (top dose mostly 57.1 µM), for inactives: at the highest dose activity change, negative = inhibition, hits mostly inhibitors; note: potency is the fitted concentration of half-maximal effect; nearly all actives have a fitted effect of over 60% in size
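Step one: compound is pinned into 1nM USP1/UAF1 in HEPES pH 7.8 buffer with TCEP. Step two: 15 min room-temperature incubation. Step three: Ub-Rho (150nM final) starts cleavage, tracked by fluorescence over six one-minute reads.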
PLK1 PBD inh = inhibitors of human PLK1 polo-box domain binding; P53350; Plk1 PBD binding of FITC phosphopeptide, fluorescence polarization; Potency, µM, for inactives: max response, negative = inhibition, actives largely listed as inhibitors; actives 2.8% (n = 360,000); note: potency is the fitted concentration of half-maximal effect; series mostly up to about 57 µM; nearly all actives have a fitted effect of over 65% in size
Target sequence (P53350 whole entry, looked up, the tested form may be a part): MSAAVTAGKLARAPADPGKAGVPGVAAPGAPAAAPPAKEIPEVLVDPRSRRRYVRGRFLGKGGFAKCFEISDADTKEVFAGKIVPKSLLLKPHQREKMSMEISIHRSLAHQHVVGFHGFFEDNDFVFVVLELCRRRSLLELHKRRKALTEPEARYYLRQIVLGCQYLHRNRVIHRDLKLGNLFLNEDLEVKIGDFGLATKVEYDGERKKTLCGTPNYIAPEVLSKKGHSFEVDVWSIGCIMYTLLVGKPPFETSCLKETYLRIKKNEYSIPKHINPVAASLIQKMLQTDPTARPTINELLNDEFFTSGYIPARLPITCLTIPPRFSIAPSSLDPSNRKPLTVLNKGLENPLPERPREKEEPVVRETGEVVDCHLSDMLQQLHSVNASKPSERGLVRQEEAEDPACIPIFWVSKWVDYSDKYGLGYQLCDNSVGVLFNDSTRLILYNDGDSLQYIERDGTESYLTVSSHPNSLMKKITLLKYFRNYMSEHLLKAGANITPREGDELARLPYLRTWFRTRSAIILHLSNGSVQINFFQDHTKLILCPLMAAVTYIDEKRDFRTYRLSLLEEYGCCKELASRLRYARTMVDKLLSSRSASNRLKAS
PI5P4Ka inh = PI5P4K alpha (human) kinase inhibition. P48426. PI5P4Kalpha enzyme, ADP-Glo luminescence, 60 min; hits give low values. max response, %. actives 1.2% (n = 330,000). AID 652105; active = max response of -50% or lower; inconclusive = between -30% and -50%; inactive = -30% or higher; note: value at the top dose of about 77 µM
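Single end-point luminescence (ADP-Glo) quantified ADP from PI5P4Kalpha turnover; ATP 5 microM final, 1 h at RT, 0.1% CHAPS and 0.28 mM EGTA in HEPES pH 7.4.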
WRN helicase inh = WRN helicase (human) inhibition | Q14191 | WRN helicase unwinding, fluorescent forked duplex, kinetic | Potency, µM (doses to about 114 µM), without a hit: at the highest dose activity change, negative = inhibition, most hits filed as inhibitors | actives 0.46% (n = 360,000) | AID 651768; note: potency is the fitted concentration of half-maximal effect; nearly all actives have a fitted effect of over 55% in size
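Fluorescence dequenching readout, ex 525 nm/em 598 nm, kinetic mode: forked duplex DNA (100 nM final) with adjacent fluorophore and quencher unwound by WRN (20 nM final) with 2 mM ATP. Compound preincubation 15 min, room temperature.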
USP2a inh = inhibitors of human ubiquitin-specific protease USP2a; AID 463254; O75604; Potency, µM (doses to about 38.3 µM), for inactives: top-dose activity change, negative = inhibition, actives largely listed as inhibitors; actives 0.01% (n = 330,000); USP2 core, Ub-CHOP2 coupled fluorogenic reporter, 485/531;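 note: potency is the fitted concentration of half-maximal effect; plate controls were DMSO wells for no effect and full inhibition by NEM control for full effect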
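Deubiquitinase activity read as fluorescence (485/531 nm) after Ub-CHOP2 cleavage activates the enterokinase reporter on its substrate; USP2 core 10nM, Ub-CHOP2 and substrate 25nM each, 30min compound preincubation then 60min RT; data normalized to NEM, curves fitted.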
Numbers without * were called inactive; ? = inconclusive; . = not tested or not shown; [ ] = remark or other dose. Unless noted, calls come from the whole dose curve; as a rule, active = well fitted curve in the direction sought with a large enough effect; inconclusive = small, poorly fitted or top-dose-only effect, or another doubt; inactive = no such curve, though single readings can be large; an effect the other way counts as inactive or inconclusive. Unless noted, % is set by controls: 0 for no effect and ±100 for the full control effect.

SMILES	USP1-UAF1 inh	PLK1 PBD inh	PI5P4Ka inh	WRN helicase inh	USP2a inh
COc1ccc(-n2nc(C(=O)Nc3ccc(Cl)cn3)c3c4ccccc4n(C)c3c2=O)cc1Cl	4.6%	.	.	.	.
O=c1[nH]c(/C=C\c2ccccc2F)nc(O)c1[N+](=O)[O-]	-11.9%	-6.0%	-71.9*	-9.8%	-0.6%
Cc1ccc2c(c1)NC(=O)C(CC(=O)NCc1ccc(F)cc1)O2 (centres undefined)	-10.1%	-15.4%	2.7	-1.5%	-1.8%
CCC(C)N=C1Sc2nc3ccc(C)cc3cc2CN1CCOC (centres undefined)	-12.7%	23.8µM*	-53.0*	-16.4%	-1.5%
O=C1C(F)=CC(COC(c2ccccc2)(c2ccccc2)c2ccccc2)OC1n1cc(F)c(=O)[nH]c1=O (centres undefined)	?	5.97µM*	?	?	.
COc1cc(C2CC(=O)Nc3c2c(=O)n(C)c(=O)n3C)cc(OC)c1OC (centres undefined)	-8.0%	.	.	.	.
CCOc1ccc(C2c3c(-c4ccc(C)cc4)n[nH]c3C(=O)N2c2ccc(Cl)cc2)cc1 (centres undefined)	-26.2%	.	.	.	.
CC(Sc1nc(=O)cc(N)n1CCc1ccccc1)C(=O)Nc1ccccc1C#N (centres undefined)	-20.3%	.	.	.	.
O=C(O)c1ccc(CN2C(=O)c3ccc(C(=O)O)cc3C2=O)cc1	0.1%	7.1%	-58.0*	-1.1%	3.9%
COc1ccc(C(=O)/C=C2\Sc3ccccc3N2C)cc1	-7.8%	?	2.5	?	2.2%
Cc1ccc(SCC(=O)Nc2nnc(C(C)(C)C)s2)cc1	0.7%	21.2µM*	0.4	11.5%	-0.2%
Cc1cc(O)c(C=O)c2c1C(=O)Oc1c(CO)c(O)c3c(c1O2)C(O)OC3=O (centres undefined)	?	7.52µM*	-84.0*	3.55µM*	?
N#Cc1ccccc1NC(=S)NC(=O)c1cccnc1	-16.0%	11.9µM*	-23.5	-10.7%	-1.3%
COC(=O)c1ccc(/C=N/NC(=O)CC(=O)NC(C)C)cc1	1.7%	-5.4%	.	3.2%	-1.3%
O=C1CCCC2=C1C(c1ccc(Br)cc1)c1c([nH]c(=S)[nH]c1=O)N2 (centres undefined)	-19.0%	26.7µM*	-74.8*	-2.7%	0.2%
CC1(C)[C@@H](O)CC[C@]2(C)C3C(O)C=C4[C@H]5C[C@@](C)(CO)CC[C@]5(C)CC[C@]4(C)[C@]3(C)CC[C@@H]12 (some centres undefined)	-29.5%	-7.4%	-61.9*	-0.6%	-18.8%
O=S(=O)(c1ccc(N2CCC(c3ccc(Cl)cc3)=N2)cc1)N(CCO)CCO	-14.2%	29.9µM*	-1.4	-8.1%	-2.2%
CCc1cccc(C)c1NC(=O)Cn1cc2c(n1)CCCCC2	6.5%	.	.	.	.
CN(C)C/C=C/C(=O)Nc1cccc(-c2c[nH]c3ncnc(Oc4ccc(NC(=O)CC(=O)Nc5ccc(F)cc5)cc4F)c23)c1	-15.0%	0.1%	-50.3*	-2.0%	4.8%
CN(C)CCOCCP(=O)(c1ccccc1)c1ccccc1	-7.8%	-0.1%	.	3.0%	10µM*
CC1OC(OCC2OC(Oc3c(-c4ccc(O)cc4)oc4cc(O)cc(O)c4c3=O)C(O)C(O)C2O)C(O)C(O)C1O (centres undefined)	-21.0%	-6.7%	-66.6*	?	4.5%
C/C(=N/NC(=O)c1cccnc1)C1=C(O)CC(C)(C)CC1=O	-9.8%	-17.3%	1.0	-0.1%	5.5%
O=C(CCc1nc2ccccc2c(=O)[nH]1)Nc1nc(-c2cccs2)cs1	-22.1%	-5.8%	-5.0	-3.6%	1.7%
CCC(C)NC(=O)C1CCC(CNS(=O)(=O)c2ccc3c(c2)CC(C)N3C(C)=O)CC1 (centres undefined)	-23.7%	23.8µM*	-15.3	2.0%	-0.3%
COC(=O)c1ccc(COC(=O)c2ccc(SC)cc2OC)cc1	-25.4%	26.7µM*	0.1	-4.0%	2.7%
SMILES	USP1-UAF1 inh	PLK1 PBD inh	PI5P4Ka inh	WRN helicase inh	USP2a inh
Cc1ccc(-n2ncc(C(=O)Nc3ccc4c(c3)OCCO4)c2C2CCN(C(=O)OC(C)(C)C)CC2)cc1C	-8.7%	.	.	.	.
C/C(=N/NS(=O)(=O)c1ccc(Cl)cc1)c1cccc(NC(=O)c2ccc(Cl)cc2Cl)c1	-2.1%	18.9µM*	-16.8	-13.3%	-0.8%
CCOC(=O)c1sc(=S)n(-c2ccc3c(c2)OCO3)c1N	-10.4%	13.4µM*	.	-9.6%	0.2%
COc1ccccc1CNc1ncnc2c1c(-c1ccccc1)cn2-c1ccc(Br)cc1	-10.7%	.	.	.	.
COCCn1c(=S)[nH]c2cc(C(=O)N(CCO)Cc3ccccc3)ccc2c1=O	-17.2%	3.0%	-3.6	4.4%	2.6%
O=C(O)c1ccccc1NC(=O)c1ccccc1Nc1ccccc1	?	29.9µM*	-1.7	-13.4%	-8.4%
COc1cc(/C=C2\SC(=S)N(NC(=O)c3ccccc3OC)C2=O)ccc1O	-13.3%	20.4%	-23.1	15.8µM*	-19.8%
Cc1nc2sccn2c(=O)c1S(=O)(=O)Nc1cc(C(F)(F)F)ccc1Cl	-18.9%	.	.	.	.
CN1CCC2(CC1)N=C(c1ccc(F)cc1)C(=S)N2C(=O)c1ccc(C(C)(C)C)cc1	?	23.8µM*	?	-9.6%	0.6%
COc1cccc(-n2c(=O)c3c(C)c(C)sc3n(CC(=O)Nc3ccccc3OC)c2=O)c1	-2.5%	.	.	.	.
CC1=NOC(=O)/C1=C/c1ccc(O)c(Br)c1	-20.8%	?	?	-12.5%	1.3%
CCN(CC)S(=O)(=O)c1ccc(N2CCOCC2)c(NC(=O)c2ccccc2)c1	-10.8%	-5.5%	-1.9	0.2%	1.0%
O=C(CN1CCC(Cc2ccccc2)CC1)N1CCc2ccccc2C1	-16.1%	26.7µM*	-11.0	-7.9%[57.1 µM]	2.0%
COc1ccc(Nc2ncnc3c2nc2n3CCCCC2)cc1	-25.1%	.	.	.	.
CSc1ccc(N/N=C(/C#N)S(=O)(=O)C(C)(C)C)cc1	-10.6%	21.2µM*	0.2	-0.1%[57.1 µM]	9.5%
CCOc1ccc(NC(=O)C(=O)NCCc2csc(-c3ccc(F)cc3)n2)cc1	-27.7%	.	.	.	.
Cc1ccc(C2=NOC(=O)/C2=C\c2ccccc2)cc1	-22.0%	3.36µM*	-19.4	-5.0%	.
COc1cccc(N2CCN(C(=S)NCCc3ccccc3)CC2)c1	-12.6%	-12.3%	-1.5	-2.1%	-0.9%
O=C1C=CC(=O)N1	-22.2%	29.9µM*	?	0.9%	-0.3%
CCCCC/C=C\C/C=C\C/C=C\CCCCC(=O)O	-1.5%	?	-54.1*	?	1.5%
CCC(C(=O)O)N1C(=O)/C(=C/c2cccn2C)SC1=S (centres undefined)	?	39.0%	0.9	-0.2%	14.6%
CCCCc1ccc(CC(=O)Nc2cc(S(=O)(=O)N3CCOCC3)ccc2O)cc1	-26.1%	15µM*	-21.7	5.3%	-1.8%
COc1cc(/C=C2/C(=O)NN(c3cccc(C)c3)C2=O)cc([N+](=O)[O-])c1O	?	?	-62.4*	-10.1%[11.6 µM]	2.9%
CSc1cccc(NC(=O)c2nnn(CC(=O)Nc3cc(C)cc(C)c3)c2N)c1	-19.6%	13.4µM*	?	0.5%	1.9%
CC1(C)CC(=O)C(C(c2cc([N+](=O)[O-])ccc2Cl)C2C(=O)CC(C)(C)CC2=O)C(=O)C1	-10.3%	-22.5%	3.7	0.9%	.
COc1cc(NC(=O)Cn2nc3c(cc2=O)CC(C)CC3)cc(OC)c1OC (centres undefined)	11.9%	.	.	.	.
